39 molecules from PubChem BioAssay (NCI) can be followed below.

The panel holds about 83,000 compounds, 20% with a hit somewhere; the sample as a whole holds those more often.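 Note: values are percent growth. 100 is the growth of untreated cells, values between 100 and 0 indicate rising inhibition; between -100 and 0 indicates cell death.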 Values without a mark were called inactive. Active and inactive are the calls of the source. Rule for the calls: active = growth percent below 10; inactive = the rest.

The subject of this experiment is DU-145 prostate. Kind of experiment: NCI-60 one-dose screen, 48 h (100 = growth as untreated, 0 = no growth, -100 = all killed). Particulars: 10 µM unless noted.
With `CCCSC1=NC2C(N(CC)C(=O)N2CC)N1/N=C/C=C/c1ccccc1[N+](=O)[O-]` (centres undefined), the growth is 19.8%.
For `COC(=O)C1=Nc2ccc(F)cc2/C1=C/c1sc(=S)[nH]c1O`, the growth was 11.9%.
To `O=C1c2cc(Br)ccc2Oc2cc([N+](=O)[O-])ccc2N1c1ccc(I)cc1F` belongs 105%.
With `COc1cccc(-c2nn(C)c3sc(C(=O)NCCN4CCN(c5ccccc5F)CC4)cc23)c1`, the growth is 89.4%.
The same measure for `O=S(=O)(c1ccccc1)n1cc2c(c1-c1ccccc1)CCc1sc(Nc3ccccc3)nc1-2`: 90.1%; for `CN1CCN(Cc2ccc(NC(=O)c3cncc(C#Cc4nc(N)nc5[nH]ncc45)c3)cc2C(F)(F)F)CC1`: 74.7%.
The same measure for `Clc1ccc(-c2nnc(COc3ccc(C4=NNC(c5ccco5)C4)cc3)o2)cc1` (centres undefined): 94.8%.
To `CC(=O)c1ccc(Cc2ccc(C(C)=O)s2)s1` belongs 113%; to `CCOC(=O)c1cnc2ccc(Cl)cc2c1NCCCN(C)C`, 19.2%.
With `CCN1C(=O)N(CC)C2C1NN=c1s/c(=C3\C(=O)N(CC(C)(C)C)c4ccccc43)c(=O)n12` (centres undefined), the growth was 6.12% (active).
The same measure for `CC(=O)c1ccc2oc(=O)n(Cc3ccc(C#N)cc3)c(=O)c2c1`: 111%; for `O=C1/C(=C/c2cccc(O)c2)COc2ccc(O)cc21`: 80.5%; for `O=C(Nc1nc2c(s1)CCc1c-2c(Br)n(Cc2ccccc2)c1Br)c1ccccc1`: 74.5%.
The same measure for `Nc1n[nH]c2ccc([C@@H]3Nc4ccc5[nH]ncc5c4[C@H]4[C@H]5CCC(C5)[C@H]43)cc12`: 7.74% (active).
To `CN(C)c1ccc(/C=C/c2ccnc3c(O)cccc23)cc1` belongs 13.9%.
On to `CCOC(=O)c1cc2c(n1Cc1cccc(OC)c1)-c1oncc1CCC2`, for which the growth is 23.3%.
To `Cn1nc(C(C)(C)C)cc1NC(=O)Cc1ccc(/C=C2\C(=O)Nc3ccccc32)cc1` belongs 56.6%.
The same measure for `Cc1c(C(=O)OCCO)cc(-c2ccc(Cl)cc2)n1-c1ccc(Cl)cc1Cl`: 62.9%; for `CCC1=C[C@]2(C3CC(=O)N(c4ccccc4)C3=O)CC(C(C)(C)C)C[C@@H]2[C@@H]2C(=O)N(c3ccccc3)C(=O)[C@H]12` (some centres undefined): 92%; for `Nc1ccc(-c2nn3c(CCC(=O)c4nc5ncccc5[nH]4)nnc3s2)c(O)c1`: 96.5%.
To `CCCCCCc1cc2cc(-c3nc4ccccc4[nH]3)c(=Nc3ccccc3C)oc2cc1O` belongs 67.4%.
`COc1ccc(OC)c(N(CCN2C(=O)c3ccccc3C2=O)C(=O)CCl)c1`: the growth is 86.1%.
On to `COc1ccc(C)c2sc(N(Cc3cccnc3)C(=O)c3ccc(C#N)cc3)nc12`, for which the growth is 17.3%.
The same measure for `O=C(/C=C/c1ccccn1)c1ccc(OCc2nnc(-c3ccc(Cl)cc3)o2)cc1`: 23.8%.
To `COc1ccc(C2C3=C(COC3=O)N(CCO)c3cc4c(cc32)CCC4)cc1` (centres undefined) belongs 78.5%.
The same measure for `CN(C)/C=C1\SC(=Nc2ccc(Cl)cc2)NC1=O`: 108%.
For `c1ccc(CNc2nc(Nc3ccccc3)nc3ccccc23)cc1`, the growth was 40.5%.
To `COc1ccc2c(c1)C=C1CSCC3=Cc4cc(OC)ccc4OC13O2` belongs 17.7%; to `COc1ccc(C(O)(CCC(C)C)C(CN2CCOCC2)c2ccc(Cl)cc2)cc1` (centres undefined), 73.8%.
In the case of `COC(=O)[C@H]1CCCN1C(=O)[C@H]1CCCN1C(=O)[C@H](Cc1c[nH]c2ccccc12)NC(=S)Nc1cc(C(F)(F)F)cc(C(F)(F)F)c1`, the growth is 64.6%.
`CCn1c(Cc2ccccc2Nc2c(Cl)cccc2Cl)nnc1SCC(=O)NN1C(=O)/C(=C/c2cccc(OC)c2OC)SC1=S`: the growth is 105%.
To `CCCC(c1nnnn1C1CCCCC1)N1CCN(C(=O)c2ccco2)CC1` (centres undefined) belongs 69.7%; to `C1=CC2(C=C1)OC21CCC2(C=CC3(C2)OC3C2CCCCC2)CC1` (centres undefined), 112%; to `O=C(NC1CCN(Cc2ccccc2)CC1)c1cc(C(=O)NC2CCN(Cc3ccccc3)CC2)cc(C(=O)NC2CCN(Cc3ccccc3)CC2)c1`, 93.4%.
To `COc1cc(-c2c3c(c(Br)n2Cc2ccccc2)-c2nc(N)sc2CC3)cc(OC)c1OC` belongs 108%.
To `NC(CCc1nc2ccccc2c(=O)[nH]1)C(=O)O` (centres undefined) belongs 120%; to `Nc1no[n+]([O-])c1-c1nnc2c(n1)-c1ccccc1C2=O`, 1.97% (active).
With `CCOc1ccc(-c2nonc2NC(=O)c2cccc(C)c2)cc1OCC`, the growth is 80.5%.
To `Cc1ccc(OCCCCCCNCCO)c(C)c1` belongs 21.5%.
